# High-throughput results as filed in PubChem BioAssay.
# Hits are enriched below; roughly 19% of the tested compounds scored in any of these assays.
# HT1080-NT tox: kills 2HG-producing HT-1080-NT fibrosarcoma cells; HT-1080-NT fibrosarcoma viability, CellTiter-Glo ATP luminescence, 48 h; Potency, µM (highest dose often 46.1 µM), for inactives: at the highest dose activity, negative = less viability, hits mostly cytotoxic; 360,000 tested, 1.6% active; AID 686970;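 further: NT is the 2HG producing partner of a matched IDH1 knockdown line; potency means the concentration at half of the fitted maximal effect; 0% = DMSO-treated cells and -100% = media-only wells without cells; nearly all actives have a fitted effect of over 55% in size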
#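 750 cells/well, RPMI + 5% FBS; 2 h settle, compound pin-transfer, 48 h at 37 degrees C. CellTiter-Glo 10 min RT, luminescence. Normalized to DMSO and media-only wells.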
# DT40 TDP1 no CPT: qHTS for Inhibitors of human tyrosyl-DNA phosphodiesterase 1 (TDP1): qHTS in cells in absence of CPT; DT40 Tdp1-/- hTDP1 cells, no CPT, ATP luminescence, 48 h; Potency, µM (top dose mostly 46.2 µM), inactives show top-dose activity change, negative = growth inhibition, usual class: inhibitors; 420,000 tested, 15% active; AID 686978, 2013; further: potency means the concentration at half of the fitted maximal effect; nearly all actives have a fitted effect of over 55% in size
#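 Seeded 400 DT40-hTDP1 cells/well (vehicle DMSO, no 20 nM CPT); pinned compounds; ≥48 hr at 37 °C; CellTiter-Glo luminescence as viability measure.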
# IL1B secr inh: inhibitors of inflammasome signaling (IL-1 beta secretion) | THP-1 LPS/ATP IL-1B secretion, AlphaLISA, 16 h; active compounds read low | activity change, % at 57.5 µM | 360,000 tested, 4.7% active | AID 743279; in the data active means activity change below about -50%; inconclusive means mostly about -30% to -49%
#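 Secreted IL-1B measured by AlphaLISA bead assay after 16 h compound exposure of THP-1 cells; compounds (final up to 57.5 uM) added 1 h before LPS (250 ng/mL) and ATP (1.25 mM) stimulation; lower signal means less secretion.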
# TDP1 cell CPT: growth inhibition of DT40 Tdp1-/-;hTDP1 cells with camptothecin (screen for TDP1 inhibitors) | chicken DT40 Tdp1-/-;hTDP1 cells + 20 nM CPT, ATP luminescence, 48 h | 420,000 tested, 12% active | Potency, µM (doses to about 46.2 µM), for the others: top-dose activity change, negative = growth inhibition, actives largely listed as inhibitors; further: potency means the concentration at half of the fitted maximal effect; nearly all actives have a fitted effect of over 55% in size
#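 Chicken DT40 Tdp1-/- cells complemented with human TDP1, 400 cells/well, exposed to compounds plus 20 nM camptothecin for at least 48 h at 37 C; viability read as ATP content by CellTiter-Glo luminescence.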
# HT1080 IDH1KD tx: HT-1080 IDH1 knockdown cell toxicity (counter line); HT-1080 IDH1 knockdown viability, ATP luminescence, 48 h; Potency, µM (top dose mostly 46.1 µM), for inactives: top-dose activity, negative = toxicity, usual class: cytotoxic; AID 686971; 360,000 tested, 2% active;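 further: potency means the concentration at half of the fitted maximal effect; 0% = DMSO wells and -100% = cell-free medium wells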
#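 In this qHTS, HT-1080 cells depleted of IDH1 are exposed for 48 h at 37 °C to compound titrations. Toxicity is scored from CellTiter-Glo luminescence, with DMSO as full viability and medium alone as none.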
# * marks the source's active call; other numbers are inactive results; u = inconclusive; x = not tested or not shown; [ ] = dose if it differs, or a comment. Unless noted, the call rests on the fitted dose curve; in most records, active means well fitted curve in the direction sought with a large enough effect; inconclusive means small, poorly fitted or top-dose-only effect, or another doubt; inactive means no such curve, though single readings can be large; an effect the other way counts as inactive or inconclusive. Unless noted, on the % scale 0 is the no-effect control and ±100 the full control effect.
SMILES,HT1080-NT tox,DT40 TDP1 no CPT,IL1B secr inh,TDP1 cell CPT,HT1080 IDH1KD tx
Cc1ccc(-c2cc(-c3ccccc3)cc(-c3ccccc3)[n+]2-c2ccc(C(=O)O)cc2)cc1,13.6%,2.6%,15.8,-2.8%,9.5%
O=P(c1ccccc1)(c1ccccc1)N(c1ccccc1)c1ccccc1,-13.4%,4.61µM*,11.8,2.91µM*,u
O=S1(=O)CC2(N3CCOCC3)CCCCCCC21 (stereo not drawn),8.8%,3.0%,-2.1,1.5%,1.5%
Oc1c(Br)cc(-c2ccccc2)cc1Br,-1.5%,-23.3%,-8.9,-9.6%,1.3%
COc1cc2cc(C(=O)N3CC(COS(C)(=O)=O)c4ccc(O)cc43)[nH]c2c(OC)c1OC (stereo not drawn),2.91µM*,-104.2%,-99.2*,-102.0%,0.13µM*
Cc1ccccc1OCC(=O)Nc1ccccc1C(=O)OCc1cc(=O)n2nc(C3CC3)sc2n1,x,1.64µM*,x,1.64µM*,x
COCCN1C(=O)NC(=O)/C(=C\c2ccc(Br)cc2)C1=O,-1.4%,u,-2.3,20.6µM*,-2.6%
CN1CC=C2C(C#N)=C(N)C(C#N)(C#N)C(c3ccncc3)C2C1 (stereo not drawn),2.4%,u,-3.9,u,11.2%
COc1ccc(OC)c(NP(=O)(Oc2ccc(Cl)cc2)Oc2ccc(Cl)cc2)c1,1.2%,13.2%,9.3,3.1%,0.1%
COc1ccc(NC2Oc3cc4c(cc3C(c3cc(OC)c(OC)c(OC)c3)C2C)OCO4)cc1 (stereo not drawn),u,4.11µM*,-64.2*,4.61µM*,u
CC[N+]12CCC(CC1)C(=C(c1ccccc1)c1ccccc1)C2,-11.7%,16.4µM*,0.0,u,-8.5%
O=C1NC(=O)C(=Cc2coc3ccc(O)cc3c2=O)C(=O)N1,-9.9%,20.6µM*,-23.1,16.4µM*,-23.0%
CCOP(=O)(OCC)c1cccc(P(=O)(c2ccccc2)c2ccccc2)c1O,u,u,54.6,-120.4%,-7.4%
CCOC(=O)n1c(=O)oc2ccc(Cl)cc21,-4.9%,-18.5%,-6.7,-20.4%,u
CC1(C)Cc2c(sc3nc4n(-c5ccccc5)c(=O)c(CCC(=O)O)nn4c(=O)c23)CO1,6.5%,-29.5%,13.2,u,-3.9%
CCCOC(=O)COc1cc(C)cc2oc(=O)c3c(c12)CCC3,-4.5%,4.6%,52.2,-1.7%,2.7%
Nc1c(C(=O)Nc2ccc(OC(F)(F)F)cc2)sc2nc3c(cc12)N1CCC3CC1,x,18.4µM*,x,16.4µM*,x
COc1ccc(Cl)cc1NC(=O)CN1C(=O)CN=C(c2ccccc2)c2cc(Cl)ccc21,x,14.6µM*,x,u,x
COc1ccc(-c2ccc3c(c2)CN(C(=O)NC2CCCCC2)Cc2cnnn2-3)cc1,u,u,-52.8*,u,u
O=C(NC1CCCCC1)N1Cc2cc(-c3cccc(F)c3)ccc2-n2nncc2C1,-2.2%,u,u,-25.9%,-5.0%
CC(=NCCCn1ccnc1)c1c(O)n(C2CCCCC2)c(=O)[nH]c1=O,0.3%,-15.9%,1.9,9.3%,-4.8%
CCC(C)NC(=O)CN1C(=O)CN=C(c2ccccc2)c2ccccc21 (stereo not drawn),u,-11.9%,-12.9,-10.2%,21.0%
O=C(Cc1ccc(Cl)c(Cl)c1)N1CCCCC1CN1CCCC1 (stereo not drawn),x,-15.6%,x,-36.3%,x
CC(C)(C)c1ccc(O)c(N=Cc2c(O)ccc3ccccc23)c1,-7.5%,16.4µM*,78.7,25.9µM*,-27.2%
Clc1ccc(C2(Cn3cncn3)OCCO2)c(Cl)c1,x,-22.9%,x,-4.3%,x
Cc1cc(C)cc(NC(=O)CN2C(=O)CN=C(c3ccccc3)c3cc(Cl)ccc32)c1,x,u,x,20.6µM*,x
O=C(Cn1nc(-c2ccccc2)ccc1=O)N1CCC2(CC1)OCCO2,7.2%,9.6%,15.5,-10.4%,11.6%
CCCNC(=O)N1[C@H]2CC[C@@H]1C(C(=O)OC)=C(c1cc3ccccc3s1)C2,2.6%,x,4.8,11.6µM*,1.9%
CNC(C(=O)c1ccccc1)C(OC)c1ccc(C)cc1 (stereo not drawn),11.6%,-28.1%,-7.2,-12.6%,12.1%
